About 83,000 compounds went through this panel and 20% of them were active in at least one assay; those are over-represented in the sample as a whole.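 Results are percent growth after 48 hours of single-concentration exposure. 100 means growth as in untreated cells, lower positive values show inhibition; negative values down to -100 show cell death.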 A number with no mark means an inactive call. The source made the active and inactive calls. Rule for the calls: active = growth percent below 10; inactive = the rest.

For one test, the system named is LOX IMVI melanoma. Kind of test: NCI-60 one-dose screen, 48 h (100 = growth as untreated, 0 = no growth, -100 = all killed). The following applies: 10 µM unless noted.
Turning to `COc1cccc(Nc2nc(SC)nc(-c3cccc([N+](=O)[O-])c3)c2C#N)c1`, the growth was 64.9%.
Turning to `CSc1nc(NCCO)c(C#N)c(-c2cccc([N+](=O)[O-])c2)n1`, the growth is 91.6%.
In the case of `Cn1c(O)c(N=NC(=O)c2cc(-c3ccccc3)on2)c2ccccc21`, the growth is 92.2%.
With `CSc1nc(Nc2cccc(NC(=O)/C(C#N)=C/c3c(Cl)cccc3Cl)c2)c(C#N)c(-c2cccc([N+](=O)[O-])c2)n1`, the growth is 2.43% (active).
Take `COc1ccc(-c2nc3ccc(-c4nc5ccc(N6CCN(c7ccccc7)CC6)cc5[nH]4)cc3[nH]2)cc1OC`: the growth was -91.8% (active).
`O=C(N=Nc1c(O)[nH]c2ccccc12)c1cc(-c2ccccc2)on1`: the growth is 95.9%.
Regarding `O=C1CC(=NCC(=O)n2c(-c3ccccc3)nc3ccccc32)NN1`, the growth was 89.9%.

The subject of the next test is SK-MEL-28 melanoma. The test is described as above. The following applies: 10 µM unless noted.
On to `C=C(C)[C@@H]1CC[C@]2(C(=O)OC)CC[C@]3(C)[C@H](CC[C@@H]4[C@@]5(C)C/C(=C/c6cccc(I)c6)C(=O)C(C)(C)[C@@H]5CC[C@]43C)[C@@H]12`, for which the growth is 104%.
As to `N#Cc1c(-c2ccc(Cl)cc2)nc(NN=Cc2ccco2)nc1N1CCOCC1`, the growth is 65.9%.
On to `C=CC(=O)Nc1cccc(Nc2nc(SC)nc(-c3cccc([N+](=O)[O-])c3)c2C#N)c1`, for which the growth was 25.3%.
For `COc1ccc(/C=C/C(=O)c2ccc(O)c(CN3CCN(c4cc5c(cc4F)c(=O)c(C(=O)O)cn5C4CC4)CC3)c2)cc1`, the growth was 57.9%.
Still for that read-out and setting: to `COc1cc2nc(N3CCCC3)nc(Nc3ccccc3)c2cc1OC` belongs -91.3% (active); to `COc1cccc(-c2nc3sccn3c2-c2ccnc(NCCNS(=O)(=O)c3ccccc3)c2)c1`, 50%; to `COc1cc(/C=C/C(=O)c2c(C)oc3nc[nH]c(=O)c23)cc(OC)c1OC`, 93.9%.
Turning to `C=C(C)[C@@H]1CC[C@]2(C(=O)OC)CC[C@]3(C)[C@H](CC[C@@H]4[C@@]5(C)C/C(=C/c6ccc(OC)cc6)C(=O)C(C)(C)[C@@H]5CC[C@]43C)[C@@H]12`, the growth was 102%.
For `O=S(=O)(Nc1ccc(I)cc1F)c1ccc(-c2cnc(C3CC3)o2)cc1`, the growth was 61.7%.
On to `COc1cc2nc(N3CCCC3)nc(NCCc3ccccc3)c2cc1OC`, for which the growth is 88.6%.
Take `COc1ccc(Nc2nc(SC)nc(-c3cccc([N+](=O)[O-])c3)c2C#N)cc1`: the growth was 84.9%.
Regarding `COc1cc(CNc2oc(-c3ccccc3)c(-c3ccccc3)c2C#N)cc(CN2CCN(C)CC2)c1O`, the growth is -38.4% (active).
`COc1ccc(-c2nc3ccc(-c4nc5ccc(N6CCN(c7ccncc7)CC6)cc5[nH]4)cc3[nH]2)cc1OC`: the growth is 19.1%.
Take `O=C1/C(=C/c2cn(-c3ccccc3)nc2-c2ccccc2)SC(=S)N1CCc1ccccc1`: the growth is 118%.
Consider `CCCN1CCN(c2ccc3nc(-c4ccc5nc(-c6ccc(OCC)cc6)[nH]c5c4)[nH]c3c2)CC1`, for which the growth is 48.4%.
`COc1cccc(-c2nc3sccn3c2-c2ccnc(NCCCNS(=O)(=O)c3cccc(F)c3)c2)c1`: the growth is 42.6%.
In the case of `Cn1c(=O)c2c(nc3n(-c4ccc(Cl)cc4Cl)c(Sc4nc(-c5ccccc5)c(C#N)c(=O)[nH]4)cn23)n(C)c1=O`, the growth is 87.8%.
With `O=C(/C=C/c1ccccc1)c1ccc(O)c(CN2CCN(c3cc4c(cc3F)c(=O)c(C(=O)O)cn4C3CC3)CC2)c1`, the growth is 46.5%.
Regarding `C=CC(=O)Nc1cccc(-c2nc(SC)nc(Nc3ccccc3OC)c2C#N)c1`, the growth was 50.8%.
`COc1cccc(-c2nc3sccn3c2-c2ccnc(NCCNS(=O)(=O)c3ccc(F)cc3)c2)c1`: the growth is 45.2%.
With `COc1cc2nc(N3CCCC3)nc(NCc3ccccc3)c2cc1OC`, the growth is 57%.
Take `N#Cc1c(-c2ccc(Cl)cc2)nc(N/N=C/c2cccc(Br)c2)nc1N1CCOCC1`: the growth is 99.5%.
For `CSc1nc(-c2cccc(NC(=O)CCl)c2)c(C#N)c(=O)n1C`, the growth is 87.3%.
Regarding `C=CC(=O)Nc1cccc(-c2nc(SC)nc(NCCc3ccc(OC)c(OC)c3)c2C#N)c1`, the growth is 72.3%.
Consider `O=C(/C=C/c1cccc([N+](=O)[O-])c1)c1ccc(O)c(CN2CCN(c3cc4c(cc3F)c(=O)c(C(=O)O)cn4C3CC3)CC2)c1`, for which the growth was 46.4%.
In the case of `COc1cc(/C=C/C(=O)c2ccc(O)c(CN3CCN(c4cc5c(cc4F)c(=O)c(C(=O)O)cn5C4CC4)CC3)c2)cc(OC)c1OC`, the growth was 59.3%.
With `CC(C)(O)c1cn(CCCCN2C(=O)C(=O)c3ccccc32)nn1`, the growth is 113%.
`COC(=O)[C@]12CCC(C)(C)C[C@H]1[C@H]1C(=O)C[C@@H]3[C@@]4(C)c5c([nH]c6ccccc6c5=O)C(C)(C)[C@@H]4CC[C@@]3(C)[C@]1(C)CC2`: the growth is 68%.
Still for that read-out and setting: in the case of `N=C(N)c1ccc(-c2ccc(-c3ccc4ccccc4c3)s2)s1` it was 92.8%; in that of `C=CC(=O)Nc1cccc(-c2nc(SC)nc(NCCN3CCOCC3)c2C#N)c1`, 114%.
Same read-out and setting: to `COc1cc(C=Nc2oc(-c3ccccc3)c(-c3ccccc3)c2C#N)cc(CN2CCCCC2)c1O` belongs 110%; to `CC1=NN(c2nc(-c3ccc(Cl)cc3)c(C#N)c(N3CCOCC3)n2)C(=O)C1`, 33.1%; to `COc1cccc(Nc2nc(SC)nc(-c3cccc([N+](=O)[O-])c3)c2C#N)c1`, 76.3%.
Turning to `CSc1nc(NCCO)c(C#N)c(-c2cccc([N+](=O)[O-])c2)n1`, the growth is 112%.
With `Cn1c(O)c(N=NC(=O)c2cc(-c3ccccc3)on2)c2ccccc21`, the growth was 107%.
The same measure, in the same setting: to `CSc1nc(Nc2cccc(NC(=O)/C(C#N)=C/c3c(Cl)cccc3Cl)c2)c(C#N)c(-c2cccc([N+](=O)[O-])c2)n1` belongs 76.7%; to `COc1ccc(-c2nc3ccc(-c4nc5ccc(N6CCN(c7ccccc7)CC6)cc5[nH]4)cc3[nH]2)cc1OC`, -47.5% (active).
Turning to `O=C(N=Nc1c(O)[nH]c2ccccc12)c1cc(-c2ccccc2)on1`, the growth is 108%.
Consider `O=C1CC(=NCC(=O)n2c(-c3ccccc3)nc3ccccc32)NN1`, for which the growth is 118%.
